Shiga toxin inh: Shiga toxin inhibition. Vero cells, Shiga toxin protein synthesis inhibition reporter. inhibition, % at 38.7 µM. AID 2315. 290,000 compounds, 9.2% hits; in the data active = inhibition mostly above about 28%, no sharp cut-off; inactive = mostly below about 43%
LmPK inhibitor: blocks Leishmania mexicana pyruvate kinase activity; Q27686; purified LmPK, Kinase-Glo ATP luminescence, 1 h; Potency, µM (series often up to 57.5 µM), most hits filed as inhibitors; 290,000 compounds, 0.37% hits; AID 1721
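0.1 nM LmPK, 0.5 mM PEP, 0.1 mM ADP; 50 mM imidazole pH 7.2, 7 mM MgCl2, 50 mM KCl; 1 h RT. Kinase-Glo luminescence readout, normalized to no-enzyme (full inhibition) and uninhibited wells.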
Sm TGR block: blocks Schistosoma mansoni thioredoxin glutathione reductase | Q962Y6 | purified TGR, DTNB reduction, TNB absorbance 405 nm | Potency, µM (titrated, usually from 114 µM), most hits filed as inhibitors | 360,000 compounds, 3% hits | AID 485364; note: nearly all actives have a fitted effect of over 60% in size
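TGR 20 nM + NADPH 100 uM (dispensed conc.), cpd preinc 15 min RT; start with NADPH (500 uM addition) then DTNB (15 mM addition). Kinetic TNB absorbance, 405 nm filter. Four-parameter Hill fit across titration.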
CHX counter: counter-screen hit for Shiga toxin inhibitors, cycloheximide. cell reporter, cycloheximide protein synthesis inhibition counterscreen. max response, %. 300,000 compounds, 12% hits. AID 2314; in the data active = max response mostly above about 13%, no sharp cut-off; inactive = mostly below about 14%; note: read at 38.3 µM for the half of the compounds with a filed dose
Giardia FBPA inh: blocks Giardia fructose-bisphosphate aldolase activity | purified Giardia FBPA | Potency, µM (series often up to 59.6 µM), usual class: inhibitors | 290,000 compounds, 0.71% hits; note: nearly all actives have a fitted effect of over 55% in size
Target sequence (A8B2U2 whole entry, looked up): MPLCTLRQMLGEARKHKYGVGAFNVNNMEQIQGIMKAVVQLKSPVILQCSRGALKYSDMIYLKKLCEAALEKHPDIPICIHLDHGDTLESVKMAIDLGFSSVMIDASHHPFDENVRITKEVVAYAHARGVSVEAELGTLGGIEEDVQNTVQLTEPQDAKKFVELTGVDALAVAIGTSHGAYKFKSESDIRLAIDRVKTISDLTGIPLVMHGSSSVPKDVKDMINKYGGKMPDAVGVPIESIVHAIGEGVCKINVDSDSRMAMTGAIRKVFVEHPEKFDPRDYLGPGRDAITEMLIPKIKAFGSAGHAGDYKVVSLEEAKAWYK
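Giardia FBPA (40 nM reagent) was preincubated 10 min at RT with compound (up to 57.5 uM final), then substrate plus GAPDH/TPI/NAD/arsenate coupling system with diaphorase/resazurin was added; resorufin fluorescence (525/598 nm) was read after 20 min.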
Tb PYK inh: blocks Trypanosoma brucei pyruvate kinase; TbPYK enzyme, Kinase-Glo Plus ATP luminescence, 45 min; Potency, µM (top dose mostly 76.8 µM), hits mostly inhibitors; 410,000 compounds, 0.12% hits; AID 624173; note: nearly all actives have a fitted effect of over 50% in size
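Glycolytic pyruvate kinase of T. brucei was incubated with substrate, test compound and 130 uM ADP for 45 minutes at room temperature. Luminescent Kinase-Glo Plus signal was measured after 10 minutes.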
Hits are given with their value; - = inactive; ? = inconclusive; . = no result given; + = active, no number; [ ] = dose if it differs, or a comment. The full list was thinned out, with hits kept by preference. Unless noted, calls come from the whole dose curve; as a rule, active = well fitted curve in the direction sought with a large enough effect; inconclusive = small, poorly fitted or top-dose-only effect, or another doubt; inactive = no such curve, though single readings can be large; an effect the other way counts as inactive or inconclusive.

SMILES	Shiga toxin inh	LmPK inhibitor	Sm TGR block	CHX counter	Giardia FBPA inh	Tb PYK inh
COc1ccc(OC)c(Nc2nc(N)nc(CCl)n2)c1	-	-	32µM	-	-	-
COC(=O)CSc1nnc(-c2ccc(OC)cc2OC)o1	-	-	-	-	-	-
O=C(Nc1nc2c(F)cccc2s1)c1ccco1	28.3	-	-	31.1	-	-
CCOc1ccc(N/C=C/C(=O)c2ccccc2)c([N+](=O)[O-])c1	46	4µM	-	59	-	25µM
CN(C)c1ccc(/C=C/C(=O)c2ccccc2)cc1[N+](=O)[O-]	+	-	-	62.3	-	-
NC(=S)NNC(=O)Nc1cccc(Cl)c1	-	-	-	-	-	-
c1coc(-c2cnc3ccccc3n2)c1	.	.	.	.	.	-
O=C(CCSc1nc2ccccc2o1)Nc1ccccc1	-	-	-	-	-	-
CCc1ccc(C(=O)/C=C/c2cnn(C)c2C)s1	34	-	-	23	-	.
COc1cccc(NC(=O)Nc2ccc3c(c2)nnn3C)c1	59	-	-	32	-	-
COc1ccc(C(=O)COC(=O)c2ccc(N(C)C)cc2)cc1	-	-	-	-	-	-
Cc1ccc(/C=C2\C(=O)NC(=O)N2C)o1	-	-	35.5µM	-	-	-
CC1CC1C(=O)Nc1nc2ccc(S(C)(=O)=O)cc2s1 (stereo not drawn)	59	-	-	28	-	-
CCCCC(=O)N(C)c1c(CC)nc2c(OCc3ccc(C(F)(F)F)cc3)cccn12	.	.	.	.	.	-
COc1ccc(C(=O)NC(C(=O)NCc2ccccn2)C(C)C)cc1 (stereo not drawn)	-	-	-[11.4 µM]	-	-	-
O=C(CCn1c(=O)oc2ccccc21)n1c(=O)oc2ccccc21	-	-	15.8µM	-	-	-
Nc1c(C(=O)N/N=C/c2ccc(OCc3ccccc3)cc2)cnn1-c1ccccc1	-	-	-	-	-	-
O=C(c1csnn1)N1CCC2(CC1)CN(C(c1ccccc1)c1ccccc1)C2	.	.	.	.	-	-
Clc1ccc(-c2cc(CN3CCOCC3)no2)cc1	117.8	-	-	54.4	-	-
COc1ccc(/C=N/Nc2cn[nH]c(=O)c2Cl)cc1	-	-	-	29.0	-	-
O=C(O)c1cc(-c2ccccc2Cl)n[nH]1	-	-	-	-	-	-
COc1ccc(-c2cnnc(N/N=C/c3ccc(O)cc3)n2)cc1	-	-	-	-	-	-
O=C(c1cccc(Cl)c1)C1CCCN(Cc2ccon2)C1 (stereo not drawn)	-	-	-	-	-	-
O=[N+]([O-])c1ccc(C(c2sc3nc(-c4ccco4)nn3c2O)N2CCN(Cc3ccccc3)CC2)cc1 (stereo not drawn)	.	.	-	.	.	-
COc1ccc2cc(-c3[nH]ncc3CN3CCCCO3)ccc2c1	57	-	-	20	-	-
SMILES	Shiga toxin inh	LmPK inhibitor	Sm TGR block	CHX counter	Giardia FBPA inh	Tb PYK inh
COc1cccc(Nc2ccc(-n3ccnc3)nn2)c1	-	-	-	-	-	-
N#C/C(=C\c1ccco1)C(=O)NCc1ccccc1	40.6	-	-	35.4	-	-
Cc1ccc(-n2c(C)cc(C(=O)NS(=O)(=O)c3ccc(C)cc3)c2C)cc1	-	-	-	-	?	-
Cc1ccc(CNc2ccc(-c3nc(-c4ccccn4)no3)cc2[N+](=O)[O-])cc1	.	.	-	.	.	-
COc1ccc([C@@H]2C[C@H]3[C@@H](CN2S(=O)(=O)c2ccccc2)C(=O)C[C@@H](c2cccc(Cl)c2)N3S(=O)(=O)c2ccc(C)cc2)cc1	.	.	.	.	.	-
CC(=O)Nc1ccc(N)cc1	.	.	-	.	.	-
COc1cccc(C(=O)NNC2=C(C(=O)C(F)(F)F)CCC2)c1	68.0	-	-	40.7	-	-
COCCCNC(=O)CSc1nc(-c2cccc(F)c2)[nH]c1-c1ccccc1	.	.	-	.	.	-
O=C(CCn1c(=O)oc2ccccc21)N1CCCCCC1	-	-	-	-	-	-
Cc1ccc(C(=O)Nc2nnc(SCC(=O)N3CCCc4ccccc43)s2)cc1	49	-	-	33	-	-
COc1cc2c(c3oc(-c4ccccc4)cc(=O)c13)C=CC(C)(C)O2	37.1	-	-	25.0	-	-
C=CC(O)(C#CCN(CC)CC)c1ccccc1 (stereo not drawn)	-	-	45µM	-	-	-
CNc1ccc(-c2nc(-c3ccncc3)no2)cc1[N+](=O)[O-]	.	.	-	.	.	-
NS(=O)(=O)c1ccc(NC(=O)NC2CC(=O)N(c3ccc4c(c3)OCCO4)C2)cc1 (stereo not drawn)	.	.	-	.	.	-
CCOc1cccc(CNn2cnnc2)c1OCc1ccccc1Cl	-	-	-	-	-	-
CCOC(=O)c1ccc(NC(=O)CN2C(=O)CSCC2=O)cc1	-	-	-	-	-	-
O=C(CN(c1ccccc1)S(=O)(=O)c1ccccc1[N+](=O)[O-])Nc1cccnc1	-	-	-	-	-	-
O=C(Cn1cnc2c(oc3ccccc32)c1=O)c1ccccc1	53	-	-	54	-	-
COc1ccc(Cl)cc1NC(=O)Nc1ccc(C(=O)N2CCCC2)cc1	55	-	-	17	.	-
Oc1c(C=Nc2ccccc2Cl)[nH]c2ccccc12	77	-	50µM	47	-	-
COc1ccc(C(=O)Nc2ccc3ncccc3c2)cc1	-	-	-	-	-	-
COc1ccc(C(=O)C(OC(=O)c2ccccc2)c2ccccc2)cc1 (stereo not drawn)	104	-	-	49	-	-
Nc1c(C(=O)N2CCOCC2)sc2nc3c(cc12)CCCC3	-	?	-	18	-	?
CCc1ccc2oc(C(=O)Nc3cccnc3)c(C)c2c1	65.6	-	-	58.4	-	-
Cc1ccc(/C=N\Nc2cn[nH]c(=O)c2Cl)cc1	-	-	-	37.8	-	-
SMILES	Shiga toxin inh	LmPK inhibitor	Sm TGR block	CHX counter	Giardia FBPA inh	Tb PYK inh
S=c1[nH]nc(-c2ccccc2)n1Cc1ccccc1	-	10µM	-	-	-	?
CCOC(=O)C1CCN(C(=O)Nc2ccc(OC)c(OC)c2)CC1	-	-	-	-	-	-
Cc1occc1-c1nnc(SCC(=O)c2ccc(Cl)cc2)n1C	-	-	39.8µM	-	-	-
Cc1cc(C(=O)NNC(=S)NCc2ccco2)n(C)n1	-	-	22µM	-	-	-
COc1ccccc1NC(=O)CSc1ccc(-c2ccco2)nn1	-	-	20µM	-	.	-
Cc1ccc(NC(=O)COc2ccccc2)cc1S(=O)(=O)N1CCCCC1	.	.	.	.	.	-
CCOc1ccc(/C(O)=C2/C(=O)C(=O)N(c3ccccn3)C2c2ccc(F)cc2)c(C)c1 (stereo not drawn)	-	-	-	-	-	-
C/C(=C\C(=O)c1ccc(C)cc1)Nc1cccc(O)c1	93.3	-	-	43.3	-	-
Cc1ccc2nc(SCC(=O)c3c(C)[nH]c4ccccc34)[nH]c2c1	-	-	-	21.1	?	-
O=C(c1cc(C2CC2)nc2ccccc12)N1N=C(C(F)F)CC1(O)C(F)F (stereo not drawn)	-	-	-	-	-	-
Cc1cc(C(=O)Nc2ccc(OCc3ccccc3)cc2)c(C)o1	81	7.9µM	-	24	-	-
O=C(NCc1cccc(C(F)(F)F)c1)c1ccc2c(c1)OCO2	-	-	-	10.2	-	-

Screening data as filed in PubChem.
